From PubChem BioAssay
Rows were chosen to be rich in hits. Some 11% of all compounds tested hit in one or more screens of this group.
FLuc inh: blocks purified firefly luciferase enzyme activity. P08659. purified P. pyralis luciferase, luminescence, biochemical. Potency, µM (highest dose often 115 µM), most hits filed as inhibitors. 2.5% of 76,000 active; note: nearly all actives have a fitted effect of over 65% in size
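Inhibitors were tested against purified firefly luciferase in a biochemical, low-substrate format (both substrates at 10uM) and luminescence measured with a CCD imager.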
HEK cytotox: cytotoxic compounds in HEK 293 cells; 6.6% of 94,000 active; HEK 293 viability, ATP luminescence (CellTiter-Glo), 48-72 h; Potency, µM (doses to about 115 µM), for the others: top-dose activity change, negative = cytotoxicity, most hits filed as inhibitors; AID 1345083; note: nearly all actives have a fitted effect of over 60% in size
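Read-out: CellTiter-Glo ATP luminescence. Cells: HEK 293, 250 cells/well. Exposure: 48 or 72 hr, 37 degree Celsius.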
NPR1 antag: blocks ANP-stimulated signaling of human Npr1 receptor | HEK293 hNpr1 GloSensor cGMP, ANP-stimulated luminescence | P16066 | AID 1347048 | Potency, µM (doses to about 46.3 µM), for the others: top-dose activity change, negative = inhibition, usual class: inhibitors | 1.6% of 76,000 active; calls by dose curve; note: nearly all actives have a fitted effect of over 60% in size
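Compound pre-incubated 30 min at room temperature on GloSensor-loaded HEK293 cells stably carrying hNpr1 and the pGS-40F cGMP biosensor. Stimulation uses hNppA at 0.1 nM final; luminescence is taken at baseline and 20 min post-agonist.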
3T3 cytotox: NIH 3T3 cell cytotoxicity | NIH 3T3 viability, CellTiter-Glo ATP luminescence, 48-72 h | Potency, µM (top dose mostly 96.7 µM), for inactives: top-dose activity change, negative = cytotoxicity, most hits filed as inhibitors | 4.3% of 94,000 active | AID 1345082; note: nearly all actives have a fitted effect of over 55% in size
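Cytotoxicity is measured as loss of cellular ATP: NIH 3T3 cells (400/well) are exposed to compound for 48 or 72 hr at 37 °C, then CellTiter-Glo luminescence is imaged after 10 min at room temperature.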
* marks the source's active call; other numbers are inactive results; i = inactive; u = inconclusive; x = not tested or not shown; [ ] = another dose, or the depositor's remark. Unless noted, calls come from the whole dose curve; as a rule, active = well fitted curve in the direction sought with a large enough effect; inconclusive = small, poorly fitted or top-dose-only effect, or another doubt; inactive = no such curve, though single readings can be large; an effect the other way counts as inactive or inconclusive. % is set by controls: 0 for no effect and ±100 for the full control effect; potency is the fitted concentration of half-maximal effect.

SMILES | FLuc inh | HEK cytotox | NPR1 antag | 3T3 cytotox
CN(C)c1ccc(-c2nnc([C@H]3CCN(C4CCC4)C3)o2)cc1 | 71µM* | -11%[172 µM] | 1%[70.6 µM] | 3%[138 µM]
COCCN1C(=O)c2ccccc2C(C(=O)Nc2nc(C)c(C)s2)C12CCCC2 (stereo not drawn) | i | -19% | 4% | u
COc1ccccc1Nc1ccnc(N2CCCC(C(=O)NCc3cccc(Cl)c3)C2)n1 (stereo not drawn) | x | u | x | 13µM*
Cc1ccc(-c2ccc3c(n2)CN(C)C(=O)CO3)cc1 | 89µM* | u | u | u
COCCN1CCN(C[C@@H]2C=C(C)[C@H](Cc3nnc(-c4ccc(N(C)C)cc4)o3)C[C@H]2C(C)C)CC1 | i | 32µM* | 2% | u
Cc1noc(C)c1[S+](=O)([O-])N1CCc2nc(C(C)C)nc(-c3ccc(Cl)cc3)c2C1 | i | u | -23% | -21%
COCCn1c(=O)c2c(n1Cc1ccccc1)CN(C(=O)COc1ccccc1)CC2 | i | i | -2%[70.6 µM] | 22µM*
COC(=O)[C@@H]1Cc2ncn(Cc3ccc(Cl)cc3)c2CN1S(=O)(=O)c1cccc2c(N(C)C)cccc12 | i | u | -5% | u
COc1cccc(-c2cc(-c3c(C)noc3C)c3cncn3c2)c1 | i | u | -15%[70.6 µM] | 40µM*
Cc1ccccc1-c1cccc(CCOc2cnc3c(ccn3CC(=O)O)c2)c1 | i | u | 0%[70.6 µM] | -14%[138 µM]
COc1ccccc1-c1ccc2ncn(Cc3ccccc3)c(=O)c2n1 | i | u | 3%[70.6 µM] | 7.9µM*
O=C1CC[C@]2(C(=O)NCc3ccccn3)CCCC[C@H]2N1CCc1ccccc1 | i | -13% | -4% | -18%
O=C1CO[C@H]2CCN(Cc3cccc(OC(F)(F)F)c3)CC[C@@H]2N1Cc1c[nH]c2ccccc12 | i | u | -10% | u
Cc1ccc(CC2CCOC3(CCN(C(=O)c4cccs4)CC3)C2)cc1 (stereo not drawn) | i | 45µM* | u | u
COC[C@@H]1CN(C(=O)c2ccncc2)C[C@H]1c1ccccn1 | x | -6% | x | -23%
O=C(NC1CC1)c1nc2cccnc2n(C2CC2)c1=O | x | -11%[172 µM] | x | -23%[138 µM]
Cc1ccc(-c2nc(C(=O)NCc3ccc(Cl)cc3)no2)cc1 | i | -6% | 2% | -24%
COc1cc(NC(=O)c2ccc3c(c2)N(C)C2CCCCCN2C3=O)cc(OC)c1OC (stereo not drawn) | i | 40µM* | -20% | 35µM*
O=[S+]1([O-])NCC2(CCCN(Cc3ccc(C(F)(F)F)cc3)C2)Nc2ccccc21 (stereo not drawn) | i | 32µM* | -17% | u
N#Cc1ccc2nc([C@H]3CCN(Cc4ccccn4)C3)[nH]c2c1 | u | 100µM* | 4%[70.6 µM] | 63µM*
CCc1cccc2c(C(CC(=O)NCc3ccc(F)cc3)c3cccc(OC)c3OC)c[nH]c12 (stereo not drawn) | i | u | 0% | u
O=C(NC[C@H]1OC[C@@H](N(Cc2ccccc2)Cc2ccccc2)[C@@H]1O)Nc1ccccc1 | i | 79µM* | -13%[70.6 µM] | u
COc1ccccc1N1CCN(C(=O)C2N(C(C)C)C(=O)C23CCCCC3)CC1 (stereo not drawn) | i | u | -12% | -9%
Cc1noc(C)c1-c1cc2cc(CN(C)C)oc2c(N2CCN(Cc3ccccc3)CC2)n1 | i | 50µM* | -3% | 35µM*
CC(C)C[C@@H]1N[C@H](C(=O)N2CCN(C)CC2)Cc2cn(Cc3ccccn3)c3cccc1c23 | i | u | -2% | u
SMILES | FLuc inh | HEK cytotox | NPR1 antag | 3T3 cytotox
O=C(NCc1ccccc1F)c1nc2sccn2c1-c1cccc(C(F)(F)F)c1 | x | -9% | x | -24%
COCCn1c(C)cnc1CC1CCN(S(=O)(=O)c2c(C)noc2C)C1 (stereo not drawn) | x | -12% | x | -21%
Cn1c(C(=O)NCCc2cnc[nH]2)nc2nc(-c3ccccc3)c(Cl)cc21 | u | u | -13%[70.6 µM] | 28µM*
COc1ccc(NC(=O)C2(C)CCc3cnc(Nc4ccccc4)nc32)cn1 (stereo not drawn) | i | 100µM* | -19%[70.6 µM] | u
O=S(=O)(Cc1noc([C@@H]2C[C@@H](O)CN2Cc2cc3ccccc3o2)n1)c1ccc(F)cc1 | i | u | -1% | -26%
CCOc1cccc2c1OC[C@@H]1CN(CCC#N)C(=O)CCN(C(=O)COc3ccccc3)[C@H]21 | x | -24% | x | u
Cc1ccc(C(=O)N2CCC3(CC2)N=C(c2cccc(Br)c2)NO3)cc1C | i | u | -15% | u
CCOc1ccc2c(n1)CCN(C(=O)c1ccc(C)cc1)C2 | i | -8% | -11% | -20%
Cc1cc(C(=O)N2CCC(N3C[C@H](Oc4ccccc4)[C@@H]3c3ccncc3)CC2)n(C)n1 | x | u | x | -15%
C=CCn1cc2c3c(cccc31)[C@H](CC(C)C)N[C@H](C(=O)NCCC)C2 | i | 50µM* | 1%[70.6 µM] | 71µM*
O=C(c1ccccc1)N1CCC(n2cc(-c3nc(-c4ccccc4)no3)nn2)CC1 | i | u | 0% | 40µM*
O=C(c1ccc(Cl)cc1)N1CCC2(CC1)C(=O)NCN2CCc1ccccc1 | x | -16% | x | -8%
Cc1ccc(C2Cn3nnc(C(=O)N4CCC(C(=O)NCC(C)C)CC4)c3CO2)cc1 (stereo not drawn) | 22µM* | 0% | 1% | -14%
COc1cc(NC(=O)C2CCN(C(=O)c3ncn4c3COC(c3ccccc3)C4)CC2)cc(OC)c1 (stereo not drawn) | 25µM* | -19% | -5% | -7%
C#CCNC(=O)C1CCCN1c1nccc(Nc2ccc(C)cc2)n1 (stereo not drawn) | x | u | x | -24%[138 µM]
O=C1NC2(CCCN(Cc3ccsc3)C2)COc2ccccc21 (stereo not drawn) | i | 79µM* | -21%[70.6 µM] | 40µM*
COc1ccc(-c2ccccc2NC(=O)C2CCCN(Cc3ccccc3O)C2)cc1 (stereo not drawn) | i | 25µM* | 0% | u
Cc1cc(F)ccc1-c1[nH]nc2ncc(-c3ccnn3C)nc12 | i | u | -12%[70.6 µM] | -25%[138 µM]
CCCN(C)c1nccnc1OC1CCN(C(=O)CC(C)C)C1 (stereo not drawn) | 18µM* | u | -11% | -27%
CC(C)c1nc2c(c(-c3ccc(O)cc3)n1)CN(C(=O)Nc1ccc(Cl)cc1)CC2 | i | u | 1% | u
COc1ccc(-c2cc(-c3c(C)noc3C)c3cncn3c2)cc1OC | i | u | -6%[70.6 µM] | 22µM*
O=C1c2cnc(-c3ccc(CO)cc3)nc2OCCN1c1cccc(C(F)(F)F)c1 | u | u | -23%[70.6 µM] | u
Cc1ccccc1C(=O)NC[C@@H]1CC[C@H]2C[C@@H]1C2(C)C | i | u | -5%[70.6 µM] | u
COc1ccc(-c2cccc(C(=O)NCC(C)C)c2)nn1 | x | -23%[172 µM] | x | u
COCC1CN(C(C)=O)CC12CCN(Cc1cccc(Br)c1)CC2 (stereo not drawn) | i | 79µM* | -19% | -18%
